Results reported in PubChem BioAssay (NCATS).
Inconclusive results are not listed. The source made the active and inactive calls. Calls come from the whole dose curve; as a rule, active = well fitted inhibition curve with a large enough effect; inconclusive = small, poorly fitted or top-dose-only effect; inactive = no such curve, though single readings can be large or run the other way.

test: BET inhibitor-based combinations targeting novel dependencies in MECOM-rearranged (r) AML: HNT-34 cell line (AID 2202234); conditions: HNT-34 AML viability, CellTiter-Glo luminescence, 48 h; series mostly up to 46 µM; viability (% of control): at the top concentration; note: nearly all actives have a fitted effect of over 35% in size;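 for viability (% of control): plate controls were vehicle wells for no effect and cell-free wells for full effect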
From the text: Ecotropic viral insertion site 1 (EVI1) is located on chromosome 3q26.2 as part of the MECOM (MDS and EVI1 complex) locus. Under normal hematopoiesis, EVI1 is a regulator of hematopoietic stem cell maintenance and self-renewal and EVI1 levels decrease as the cells differentiate. In approximately 5-10% of de novo acute myeloid leukemia (AML) EVI1 is aberrantly expressed, including Chromosomal inv(3)(q21;q26.2) or t(3;3)(q21;q26.2) alterations (MECOM-r) that account for about 50% of AML with EVI1 overexpression 31. AMLs with high levels of EVI1 have a poor prognosis and an overall survival time averaging between 10-14 months. EVI1 overexpression confers resistance in leukemia cells, highlighting the need to develop new targeted therapies for EVI1 overexpressing AMLs. Here, we performed an unbiased chemical drug screening by evaluating the single agent activity of a collection of 2,480 oncology-focused, approved and investigational drugs (NCATS Mechanism Interrogation Plates, MIPE v5.0) against a panel of seven AML cell lines. These included four MECOM-r cell-lines (AML-191, AML-194, UCSD-AML1 and HNT-34) and three non-MECOM-r AMLs (MV4-11, OCI-AML3 and SET-2). Exploiting the mechanistic redundancy built in the library, we identified target-level sensitivities in MECOM-r AML cells and relative activity as compared to other AML subtypes.
A collection of 2480 mechanistically annotated dugs (MIPE v5.0) was used to screen four 3q26.2 rearranged AML cell lines and three non-3q26.2 rearranged AML cell lines. This library purposely exploits redundancy by including multiple inhibitors of key onco-targets, while simultaneously encompassing mechanistic diversity, targeting more than 800 distinct mechanisms of action. Briefly, cells were seeded in 5 uL of growth media using a Multidrop Combi dispenser into 1536 well white polystyrene tissue culture treated plates (Corning) at a density of 500cells/well. For each cell-line, for each of the 2480 drugs in MIPE v5.0 library, an 11-point dose curve was generated via a 1536 pin-tool. Plates were incubated for 48 hr at standard incubator conditions, covered by a stainless steel gasketed lid to prevent evaporation. Cell viability was determined by luminescence based, Cell Titer Glo assay (Promega). In detail, 3 uL of Cell Titer Glo were added to each well and plates were incubated at room temperature for 15 min with a stainless-steel lid in place. Luminescence readings were taken using a Viewlux (PerkinElmer) with a 2 s exposure time per plate. Compound dose-response curves were normalized to DMSO and empty well controls on each plate. Quantitative drug activity data from dose-response curves was determined utilizing area Under the Curve (AUC) and Z-transformed AUC (Z-AUC, a mean-centering transformation applied to each individual cell-line screened).
Potency is the fitted concentration of half-maximal effect.

SMILES | viability (% of control) | Potency
COc1cc2cc(c1Cl)N(C)C(=O)C[C@H](OC(=O)C(C)C)[C@]1(C)O[C@@H]1[C@H](C)[C@@H]1C[C@@](O)(NC(=O)O1)[C@H](OC)/C=C/C=C(\C)C2 | 28.6% (inactive) | 
NC(=O)[C@@H](CC1CC1)[C@@H](CCC(F)(F)F)C(=O)N[C@H]1N=C(c2ccccc2)c2cccc(F)c2NC1=O | 93.2% (inactive) | 
CC(C)[C@H]1C(=O)N[C@H](CO)Cc2c[nH]c3cccc(c23)N1C |  | 51.2 nM (active)
COC(=O)[C@@H](N)CCCN=C(N)N[N+](=O)[O-] | 103% (inactive) | 
COC12C(COC(N)=O)C3=C(C(=O)C(C)=C(N)C3=O)N1CC1C2N1C (stereo not given) | 103% (inactive) | 
C[C@@H](C1CC[C@@]2(O)C3=CC(=O)[C@@H]4C[C@@H](O)[C@@H](O)C[C@]4(C)[C@H]3CC[C@]12C)[C@H](O)CCC(C)(C)O (stereo not given in full) | 104% (inactive) | 
O=c1[nH]c2ccc(Cl)cc2c(N[C@@H]2CN3CCC2CC3)c1-c1nc2ccccc2[nH]1 |  | 590 nM (active)
CN[C@@H]1Cc2cccc3[nH]c(=O)n(c23)C1 | 109% (inactive) | 
COCC1(CO)C(=O)C2CCN1CC2 (stereo not given) |  | 5900 nM (active)
CC(NC(C)(C)C)C(=O)c1cccc(Cl)c1 (stereo not given) | 107% (inactive) | 
CC(C)c1cccc(C(C)C)c1O | 107% (inactive) | 
C[C@@H]1C[C@@H]([C@H](O)CC2CC(=O)NC(=O)C2)C(=O)[C@@H](C)C1 |  | 263 nM (active)
CCOC(=O)c1c(C(C#N)=CN)c2ccc(Cl)c(Cl)c2n1C | 87% (inactive) | 
C[C@]12CC[C@H](O)CC1=CC[C@@H]1[C@@H]2CC[C@]2(C)C(=O)CC[C@@H]12 | 114% (inactive) | 
N[C@@H](Cc1ccc(N(CCCl)CCCl)cc1)C(=O)O |  | 3720 nM (active)
c1ccc2c(CN3CCNCC3)cccc2c1 | 92.5% (inactive) | 
CO[C@H]1CCC(O[C@H]2C[C@H]([C@]3(C)CC[C@]4(C[C@H](O)[C@@H](C)[C@@H]([C@@H](C)/C=C(\C)C(=O)[C@H](C)C[C@H](C)C(=O)O)O4)O3)O[C@]3(O[C@@H]([C@H]4O[C@@](O)(CO)[C@H](C)C[C@@H]4C)C[C@@H]3C)[C@@H]2C)O[C@@H]1C (stereo not given in full) |  | 148 nM (active)
Cc1[nH]nc2ccc(-c3cncc(OC[C@@H](N)Cc4c[nH]c5ccccc45)c3)cc12 |  | 742 nM (active)
C[C@H]1[C@H](O)[C@@H](C)/C=C/C=C/CC/C=C/C=C/C=C/C=C/[C@H](O[C@@H]2O[C@H](C)[C@@H](O)[C@H](N)[C@@H]2O)C[C@@H]2O[C@](O)(C[C@@H](O)[C@H](O)CC[C@@H](O)C[C@@H](O)C[C@@H](O)CC(=O)O[C@H]1C)C[C@H](O)[C@H]2C(=O)O | 83% (inactive) | 
C#CCN(C)[C@H](C)Cc1ccccc1 | 93.3% (inactive) | 

SMILES | viability (% of control) | Potency
O=S(=O)(F)Cc1ccccc1 | 108% (inactive) | 
Cc1ccccc1-n1c(Cn2cnc3c(N)ncnc32)nc2cccc(C)c2c1=O | 97.5% (inactive) | 
CNCC(O)c1ccc(O)cc1 (stereo not given) | 107% (inactive) | 
CC(C)[C@]12O[C@H]1[C@@H]1O[C@]13[C@]1(O[C@H]1C[C@H]1C4=C(CC[C@@]13C)C(=O)OC4)[C@@H]2O |  | 74.2 nM (active)
CC(C)CC(N(C)C)C1(c2ccc(Cl)cc2)CCC1 (stereo not given) | 91.5% (inactive) | 
NN=C(N)N | 102% (inactive) | 
CC(=O)OC[C@H]1O[C@@H]([S-])[C@H](OC(C)=O)[C@@H](OC(C)=O)[C@@H]1OC(C)=O.CC[PH+](CC)CC.[Au] |  | 833 nM (active)
C[C@]12CC[C@H]3[C@@H](CCC4=CC(=O)CC[C@@]43C)[C@H]1CC[C@H]2OC(=O)CCC1CCCC1 | 87.9% (inactive) | 
Cc1sc2c(c1C)C(c1ccc(Cl)cc1)=NC(CC(N)=O)c1nnc(C)n1-2 (stereo not given) |  | 148 nM (active)
CC(C)(NC(=O)O[C@@H]1CN2CCC1CC2)c1csc(-c2ccc(F)cc2)n1 |  | 14800 nM (active)
N=c1c2c(-c3ccccc3)c(-c3ccccc3)n(Cc3ccccc3)c2ncn1C1CCC(O)CC1 (stereo not given) |  | 2630 nM (active)
CC(C)(O)/C=C\C(=O)[C@](C)(O)[C@H]1[C@H](O)C[C@]2(C)[C@@H]3CC=C4[C@@H](C=C(O)C(=O)C4(C)C)[C@]3(C)C(=O)C[C@@]12C |  | 105 nM (active)
COC[C@H]1OC(=O)c2coc3c2[C@@]1(C)C1=C(C3=O)[C@@H]2CC[C@H](O)[C@@]2(C)C[C@H]1OC(C)=O |  | 5250 nM (active)
COC[C@H]1OC(=O)c2coc3c2[C@@]1(C)C1=C(C3=O)C2CCC(=O)[C@@]2(C)C[C@H]1OC(C)=O (stereo not given in full) |  | 5900 nM (active)
COC(=O)[C@]12CCC(C)(C)C[C@H]1[C@H]1C(=O)C=C3[C@@]4(C)C=C(C#N)C(=O)C(C)(C)[C@@H]4CC[C@@]3(C)[C@]1(C)CC2 |  | 1660 nM (active)
CN1C(=O)COc2c(C(=O)NC3CN4CCC3CC4)cc(Cl)cc21 (stereo not given) | 101% (inactive) | 
C=C(C)[C@H]1Cc2c(ccc3c2O[C@@H]2COc4cc(OC)c(OC)cc4[C@@H]2C3=O)O1 |  | 833 nM (active)
CC(O)(CS(=O)(=O)c1ccc(F)cc1)C(=O)Nc1ccc(C#N)c(C(F)(F)F)c1 (stereo not given) | 91.2% (inactive) | 
CCc1c(C(=O)C(N)=O)c2c(OCC(=O)O)cccc2n1Cc1ccccc1 | 102% (inactive) | 
CCC1(c2ccc(N)cc2)CCC(=O)NC1=O (stereo not given) | 105% (inactive) | 
